Laboratory results: PubChem BioAssay AID652015 (National Center for Advancing Translational Sciences (NCATS), 2013)
Records with an inconclusive call do not appear. Active and inactive are the calls of the source. The call rests on the fitted dose curve; in most records, active means well fitted inhibition curve with a large enough effect; inconclusive means small, poorly fitted or top-dose-only effect; inactive means no such curve, though single readings can be large or run the other way.

Target: Coelenterazine h 2-monooxygenase (Renilla reniformis) (UniProt P27652)
Sequence (P27652 whole entry, looked up): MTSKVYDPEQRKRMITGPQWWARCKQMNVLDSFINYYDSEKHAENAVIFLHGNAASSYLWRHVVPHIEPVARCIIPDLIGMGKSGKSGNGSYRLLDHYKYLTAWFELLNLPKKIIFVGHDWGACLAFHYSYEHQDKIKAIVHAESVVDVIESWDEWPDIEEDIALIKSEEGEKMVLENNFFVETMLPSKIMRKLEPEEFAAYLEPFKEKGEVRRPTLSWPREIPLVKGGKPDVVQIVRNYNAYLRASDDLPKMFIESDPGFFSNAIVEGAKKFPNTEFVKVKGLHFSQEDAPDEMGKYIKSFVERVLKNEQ
Assay: qHTS Assay for Inhibitors of Sea Pansy Luciferase from the GSK Published Protein Kinase Inhibitor Set
Conditions: purified Renilla luciferase, luminescence; series mostly up to 57.5 µM
Excerpt: FLuc (firefly luciferase) is the prototypical bioluminescent reporter gene from Photinus pyralis.[1] The enzyme catalyzes the oxidation luciferin via luciferin-AMP to produce light. FLuc is used in cell-based reporter gene-based assays for screening small molecule chemical libraries. However, small molecule luciferase inhibitors present in most large chemical libraries are often enriched in the output of high throughput screens using this reporter sometimes complicating interpretation and candidate selection.
RLuc is a bioluminescent reporter gene luciferase from Renilla reniformis, also known as the sea pansy. RLuc uses the luciferin substrate coelenterazine. RLuc is often used in combination with the nonhomologous luciferase FLuc (firefly luciferease) as a trasfection or pathway normalization control. Recently, non-homologous reporters have been described for high throughput screening 'coincidence' reporter gene strategies.
1. Fan F, Wood KV (2007) Bioluminescent assays for high-throughput screening. Assay Drug Dev Technol 5: 127-136.
2. Thorne N, Inglese J, Auld DS (2010) Illuminating insights into firefly luciferase and other bioluminescent reporters used in chemical biology. Chem Biol 17: 646-657.
3. […] Chem Biol 19: 1060-1072.
4. Michelini E, Cevenini L, Mezzanotte L, Coppa A, Roda A (2010) Cell-based assays: fuelling drug discovery. Anal Bioanal Chem 398: 227-238.
5. Cheng KC, Inglese J (2012) A coincidence reporter-gene system for high-throughput screening. Nat Methods 9: 937.
Biochemical renilla luciferase enzyme assay
NCGC Assay Protocol Summary:
Reagents: 50mM Tris acetate, pH 7.5; 100uM NaCl; 5uM Coelenterazine H (Promega #S2011); 0.01% Tween-20; 0.05% BSA; 1nM R. reniformis luciferase (Nanolight Technologies #314)
Control compounds used were a known renilla luciferase inhibitor BTS (Tocris Biosciences #1870) and DMSO.
Three microliters containing renilla luciferase substrate in buffer (final concentrations: 50mM Tris acetate, pH 7.5, 100uM NaCl, 0.01% Tween-20, 0.05% BSA, 5uM coelenterazine h) are dispensed into each well of a Greiner white, solid-bottom 1536-well format plate using a flying reagent dispenser (FRD). These assay plates were then treated with 23nL of compound or DMSO using a Kalypsys pin tool, which allows for delivery of a 7-point interplate titration of each compound to the assay plate (quantitative HTS), with final compound concentrations ranging from approximately 60uM to 300pM. One microliter of renilla luciferase in 50mM Tris-acetate buffer was then delivered by FRD to each well for a final enzyme concentration of 1nM. Luciferase activity was then measured using an Envision plate reader (PerkinElmer), with an average incubation time of 2 min.

Potency, inactive:
CS(=O)(=O)Nc1ccc(-c2cc(-c3ccccc3)cc(C(N)=O)c2N)cc1
CC1=C(C(=O)Nc2ccc3[nH]ncc3c2)C(c2ccc(F)cc2)N=C(c2ccc(C(F)(F)F)nc2)N1 (stereo not given)
c1ccc(-c2[nH]ncc2-c2ccnc(-c3ccc(OCCn4ccnc4)cc3)c2)nc1
CNC(=O)c1cncc(C=Cc2ccccc2C)c1
CCn1c(-c2nonc2N)nc2c(C#CC(C)(C)O)ncc(OCC3CCNCC3)c21
COc1cc(Nc2ncc(-c3ccccc3)o2)cc(OC)c1OC
CNC(=O)c1cncc(C=Cc2ccccc2Cl)c1
COc1ccc(-c2nn3ncccc3c2-c2ccnc(Nc3ccc(Cl)c(C(F)(F)F)c3)n2)cc1
O=S(=O)(CCNCc1ccc(-c2ccc3ncnc(Nc4ccc(OCc5cccc(F)c5)c(Cl)c4)c3c2)o1)c1ccccc1
COc1cc2ncn(-c3cc(OCc4ccccc4C(F)(F)F)c(C(C)=O)s3)c2cc1OC
CCn1c(-c2nonc2N)nc2ccc(F)cc21
CC(C)c1ccc(Nc2nccc(-c3cnn4ncccc34)n2)cc1
Cc1nn(C)c2cc(N(C)c3ccnc(Nc4cccc(S(N)(=O)=O)c4)n3)ccc12
Fc1ccc(-c2ncn(CCCN3CCOCC3)c2-c2ccncc2)cc1
CC(C)c1ccc2c(N=Nc3ccc(S(N)(=O)=O)cc3)c(O)[nH]c2c1
Fc1ccc(-c2nc3n(c2-c2ccncc2)CCS3)cc1
Fc1ccc(-c2ncn(C3CCNCC3)c2-c2ccnc(Oc3ccc(Cl)cc3)n2)cc1
NS(=O)(=O)c1ccc(N=Nc2c(O)[nH]c3ccc(C(=O)NCc4ccncc4)cc23)cc1
CS(=O)(=O)CCNCc1nc(-c2ccc3ncnc(Nc4ccc(F)c(Cl)c4)c3c2)cs1
CCc1cccc(NC(=O)Nc2ccc(Oc3ccc4nc(NC(=O)OC)[nH]c4c3)cc2)c1
CCC(=O)Nc1ccc(C)c(-c2ccc(C(=O)NCC3CC3)cc2)c1
Cc1ccc2c(-c3ccnc(Nc4ccccc4)n3)c(-c3ccc(F)cc3)nn2n1
N#Cc1c(NC(=O)CN2CCOCC2)sc2c1CCCC2
COc1cccc(-n2cnc3c(NN=Cc4ccncc4)ncnc32)c1
CCS(=O)(=O)c1ccc(OC)c(Nc2ncc(-c3cccc(F)c3)o2)c1
NS(=O)(=O)c1ccc(N=Nc2c(O)[nH]c3cccc(CCc4ccncc4)c23)cc1
CCn1c(-c2nonc2N)nc2ccccc21
CCCN1CCC(Oc2cc(Nc3nc(Nc4cccc(F)c4C(N)=O)c4cc[nH]c4n3)c(OC)cc2Cl)CC1
O=C1NC(=O)C(c2ccccc2Cl)=C1Nc1cccc(O)c1
COc1ccc2c(-c3ccnc(Nc4cccc(OC(F)(F)F)c4)n3)cnn2n1
CN1CCN(C(=O)c2ccc(NC(=O)Nc3ccc(N(C)c4ccnc(Nc5ccc(CS(C)(=O)=O)cc5)n4)cc3)cc2)CC1
CCOc1nccc2c1nc(-c1nonc1N)n2CC
COc1cc(C=NNc2ncnc3c2cnn3Cc2ccccc2)ccc1O
Cc1ccc2c(-c3ccnc(Nc4ccc5c(c4)OCCO5)n3)c(-c3ccc(C(F)(F)F)cc3)nn2n1
CCc1ccc(Oc2nccc(-c3c(-c4ccc(F)cc4)ncn3C3CCNCC3)n2)cc1
Nc1ncnc2occ(-c3ccc(NC(=O)Nc4cc(C(F)(F)F)ccc4F)cc3)c12
Cc1ccc(NC(=O)CC2CC2)cc1-c1ccc(C(=O)NCC2CC2)cc1
CC(=O)Nc1cccc(C#Cc2cncnc2Nc2ccc(OCc3cccc(F)c3)c(Cl)c2)n1
O=C1NC(=O)C(c2ccccc2)=C1Nc1ccccc1
COC(=O)Nc1nc2ccc(Oc3ccc(NC(=O)Nc4ccccc4)cc3)cc2[nH]1
